D1 antag – antagonists of human D1 dopamine receptor | HEK293 TREx D1 cells, calcium flux, dopamine EC80; active compounds read low | activity change, negative = inhibition, % at 10 µM | hit rate 3.2% among 360,000 | AID 504652; in the data active = activity change below about -30%
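Compound effects on dopamine-evoked calcium signalling were measured in tetracycline-induced HEK293 Trex D1 cells. Dopamine at EC80 followed a 180 s compound pre-read, and fluorescence was tracked kinetically for 180 s more.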
Eya2 inh – Eya2 (human) phosphatase inhibition | O00167 | recombinant Eya2, OMFP fluorescence dephosphorylation (OMFP is methylfluorescein phosphate) | Potency, µM (doses to about 76.9 µM), actives largely listed as inhibitors | hit rate 0.006% among 330,000 | AID 488837
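Eya2 protein (added as 0.2 uM solution) was preincubated with compound for 10 min at ambient temperature in 50 mM HEPES pH 7.5, 50 mM NaCl, 5 uM MgCl2, 0.05% BSA, 1 mM DTT. OMFP (added at 50 uM) then reacted 10 min; fluorescence read at 485/525 nm.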
USP2a block – USP2a (human) protease inhibition; USP2 core, Ub-CHOP2 coupled fluorogenic reporter, 485/531; AID 463254; hit rate 0.01% among 330,000; O75604; Potency, µM (series often up to 38.3 µM), actives largely listed as inhibitors
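Cell-free coupled assay: 10nM USP2 core preincubated 30min RT with compound in Tris-HCl pH 8.0/CaCl2/CHAPS buffer, then 25nM Ub-CHOP2 and 25nM reporter substrate; fluorescence (Ex 485/Em 531) read after 60min RT, normalized to NEM inhibition, concentration-response curves fitted.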
GALK inh – galactokinase (human) inhibition; P51570; Purified GALK, Kinase-Glo residual ATP luminescence; Potency, µM (highest dose often 57.5 µM), actives largely listed as inhibitors; hit rate 0.007% among 270,000; AID 1868
Target sequence (P51570 whole entry, looked up): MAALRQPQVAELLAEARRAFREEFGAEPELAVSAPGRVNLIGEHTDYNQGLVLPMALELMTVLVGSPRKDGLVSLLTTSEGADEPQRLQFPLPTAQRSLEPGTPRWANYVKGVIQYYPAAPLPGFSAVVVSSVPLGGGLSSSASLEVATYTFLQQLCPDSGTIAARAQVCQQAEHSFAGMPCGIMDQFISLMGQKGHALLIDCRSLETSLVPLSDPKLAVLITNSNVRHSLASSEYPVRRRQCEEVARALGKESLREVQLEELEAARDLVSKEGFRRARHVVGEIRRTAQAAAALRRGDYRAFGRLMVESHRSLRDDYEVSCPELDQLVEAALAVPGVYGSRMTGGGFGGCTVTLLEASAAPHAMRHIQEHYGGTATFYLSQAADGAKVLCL
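The enzyme phosphorylates galactose (100 uM) using ATP (35 uM); inhibition is detected as higher residual ATP, quantified by bioluminescence after 1 h reaction at room temperature, pH 8.0.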
D1 agonist – agonists of human D1 dopamine receptor; P21728; hit rate 1% among 360,000; HEK293 T-REx D1 cells, calcium flux, agonist mode; AID 504660; activation, % at 2 µM; in the data active = activation above about 30%
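Agonism was scored from calcium flux recorded over 180 s (1 read/s) after pintool compound addition, following a 10-cycle baseline. Cells were inducible force-coupled HEK293 TREx D1, plated overnight at 30 C and loaded with no-wash calcium dye.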
D1 potentiator – potentiators of human D1 dopamine receptor; P21728; HEK293 TREx D1 cells, calcium flux, dopamine EC20 potentiation; potentiation, % at 10 µM; hit rate 0.036% among 360,000; in the data active = potentiation above about 30%
Large screens that a line does not name were inactive; ! = a repeat was not active. This is a sample that favours compounds with a hit; in the whole collection about 3.9% have one here. Unless noted, calls come from the whole dose curve; as a rule, active = well fitted inhibition curve with a large enough effect; inconclusive = small, poorly fitted or top-dose-only effect, or effect the other way; inactive = flat fitted curve, though single readings scatter.

N#Cc1cc2c(nc1SCC(=O)Nc1ccc(F)c(Cl)c1)C1CCN2CC1	none (no result: Eya2 inh, USP2a block, GALK inh)
COc1ccc(NC(=O)Cn2c3ccccc3c3nc4n(c(=O)c32)CCS4)cc1	Eya2 inh inconclusive
O=C(c1cc(F)ccc1F)C1CCCN(Cc2ccc3nonc3c2)C1 (configuration not stated)	D1 antag -31
Cc1cc(C)cc(-n2c(/C=C/c3cccc(F)c3)nc3ccccc3c2=O)c1	none (no result: Eya2 inh, USP2a block, GALK inh)
O=[N+]([O-])c1ccc(NCc2ccccc2)c2nonc12	D1 antag -59, Eya2 inh inconclusive, USP2a block inconclusive, D1 agonist 593
NC(=O)CN1CC(O)CC1=O (configuration not stated)	none (no result: D1 antag, USP2a block, GALK inh, D1 agonist, D1 potentiator)
CCCN1CCC[C@@H](c2cccc(O)c2)C1	D1 antag -54 (no result: GALK inh)
Clc1ccc(CNC2CN3CCC2CC3)cc1 (configuration not stated)	D1 antag -75
COCCCNC(=O)c1c(NC(=O)c2ccccc2Cl)n(Cc2ccccc2)c2nc3ccccc3nc12	D1 agonist 40
CCN(CC)C(=O)c1ccc(NC(=O)c2cccc(S(=O)(=O)N3CCN(Cc4ccccc4)CC3)c2)cc1	D1 antag -32 (no result: GALK inh)
CCCC1(CCC)C(=O)NC(=Nc2ccc(C)cc2)NC1=O	none
CCc1ccccc1NC(=O)c1cccn(Cc2ccccc2F)c1=O	none (no result: Eya2 inh, USP2a block, GALK inh)
Cc1[nH]c2ccccc2c1CCCNC1CCCCC1	D1 agonist 37
Cc1cccc(N2CCc3c2nc2ccccc2c3N)c1	D1 antag -32!
CCOc1ccc(CN(CCc2ccc3c(c2)OCO3)Cc2cccc(Br)c2)cc1	none (no result: Eya2 inh, USP2a block, GALK inh)
CC1(C)CN=C(Nc2ccc(F)c(Cl)c2)S1	D1 agonist 34
O=[N+]([O-])c1ccc(NCc2ccc(Cl)cc2)c2ccncc12	none (no result: GALK inh)
COC[C@H]1OC(=O)c2coc3c2[C@@]1(C)C1=C(C3=O)C2CCC(=O)[C@@]2(C)C[C@H]1OC(C)=O (some centres not stated)	none (no result: D1 antag, USP2a block, GALK inh, D1 agonist, D1 potentiator)
O=C1NC(=O)C(=Cc2ccc(OCC(=O)N3CCOCC3)cc2)C(=O)N1	D1 antag -37
CC(N)c1cccc(Cl)c1Cl (configuration not stated)	none (no result: D1 antag, USP2a block, GALK inh, D1 agonist, D1 potentiator)
CN(CCOc1ccc(C=C2C(=O)NC(=O)NC2=O)cc1)c1ccccn1	none
NC(=NCCC[C@H](N)C(=O)O)N[N+](=O)[O-]	none (no result: D1 antag, USP2a block, GALK inh, D1 agonist, D1 potentiator)
COCCCn1c(N)c(C(=O)OC(C)COC)c2nc3ccccc3nc21 (configuration not stated)	D1 antag -32
CC(=O)c1ccc(-c2ccccc2)cc1	D1 antag -34
Ic1ccccc1CNC1C2CCN(CC2)C1C(c1ccccc1)c1ccccc1 (configuration not stated)	none (no result: D1 antag, USP2a block, GALK inh, D1 agonist, D1 potentiator)
Clc1ccc(CCC(Cn2ccnc2)Sc2c(Cl)cccc2Cl)cc1 (configuration not stated)	D1 antag -54, D1 agonist 46 (no result: GALK inh)
O=C1Nc2ccccc2/C1=C/c1cnc[nH]1	none
CC(Cc1ccc(OCC(=O)O)cc1)NCC(O)c1cccc(Cl)c1 (configuration not stated)	none (no result: D1 antag, USP2a block, GALK inh, D1 agonist, D1 potentiator)
Ic1ccccc1CN[C@@H]1C2CCN(CC2)[C@@H]1C(c1ccccc1)c1ccccc1	D1 antag -31, D1 agonist 84 (no result: GALK inh)
O=C(c1ccc(Cl)cc1)C1CCCN(Cc2ccc3c(c2)OCCO3)C1 (configuration not stated)	none
O=C(Nc1ccc2c(c1)OCCO2)c1cccn(Cc2cccc([N+](=O)[O-])c2)c1=O	none (no result: D1 antag, Eya2 inh, USP2a block, GALK inh)
Cc1ccc(NC(=O)CN2C(=O)CN=C(c3ccccc3)c3ccccc32)cc1Cl	none (no result: Eya2 inh, USP2a block, GALK inh)
CN1C(CC(O)c2ccccc2)CCCC1CC(O)c1ccccc1 (configuration not stated)	D1 antag -45 (no result: GALK inh)
CCC1(CC)C(=O)NC(=Nc2cccc(C(F)(F)F)c2)NC1=O	D1 agonist 31
Cc1cc2c(C(C)C)c(O)c(O)c(C=O)c2c(O)c1-c1c(C)cc2c(C(C)C)c(O)c(O)c(C=O)c2c1O	Eya2 inh 32µM!, USP2a block 5.6µM, GALK inh inconclusive, D1 agonist 34!
O=S1(=O)N(CCN2CC=C(c3c[nH]c4cc(F)ccc34)CC2)c2cccc3c2N1CCC3	D1 antag -41 (no result: GALK inh)
O=C(COc1ccccc1)c1cn(Cc2ccccc2)c2ccccc12	D1 agonist 30
Cc1ccc(-n2c(/C=C/c3cccs3)nc3ccccc3c2=O)cc1C	none (no result: Eya2 inh, USP2a block, GALK inh)

Source: PubChem BioAssay (National Center for Advancing Translational Sciences (NCATS))
